These results are taken from the supplement of paper PMC12494721.

Counter-ions that a name gives are not always drawn.

The test has as its system Klebsiella aerogenes DSM 30053. The test is described as follows: fold change of Histamine concentration vs plate DMSO controls (fold change (ratio)); higher = more amine produced, active = hit call of the paper (significant change in both replicates, either direction). As to conditions: incubation time: 27 h, anaerobic, 37 °C. In short, it runs like this: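 Extracts of whole anaerobic mGAM cultures were analysed for amines by LC–triple-quadrupole MS with dynamic MRM and external calibration curves, with drift corrected within batch. Four gut strains were grown at 37 °C for 27 h in 80 µL wells with compounds at 20 µM final, sweeteners at 50 µM final. Each value expresses fold change over plate DMSO controls. The average of 2 biological replicates is shown.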
As to `CC(C)COCC(CN(Cc1ccccc1)c1ccccc1)N1CCCC1` (centres undefined) [Bepridil hydrochloride] (20 µM), the “fold change of Histamine concentration” value was 0.937 (inactive).

On to `C[C@@H]1C[C@H]2[C@@H]3CCC4=CC(=O)C=C[C@]4(C)[C@@]3(Cl)[C@@H](O)C[C@]2(C)[C@@]1(OC(=O)c1ccco1)C(=O)CCl` [Mometasone furoate] (20 µM), for which the “fold change of Histamine concentration” value was 0.923 (inactive).

As for `c1ccc(-c2ccc(C(c3ccccc3)n3ccnc3)cc2)cc1` (centres undefined) [Bifonazole] (20 µM), the “fold change of Histamine concentration” value was 0.99 (inactive).

`Cc1ncc([N+](=O)[O-])n1CC(C)O` (centres undefined) [Secnidazole] (20 µM): the “fold change of Histamine concentration” value was 0.824 (inactive).

Regarding `CC(=O)[C@H]1CC[C@H]2[C@@H]3C[C@H](C)C4=CC(=O)CC[C@]4(C)[C@H]3[C@@H](O)C[C@]12C` [Medrysone] (20 µM), the “fold change of Histamine concentration” value is 1.02 (inactive).

`Cc1ccc(C(=O)c2ccc(CC(=O)O)n2C)cc1` [Tolmetin sodium salt dihydrate] (20 µM): the “fold change of Histamine concentration” value was 1.05 (inactive).

Consider `COCCOC(=O)C1=C(C)NC(C)=C(C(=O)OC(C)C)C1c1cccc([N+](=O)[O-])c1` (centres undefined) [Nimodipine] (20 µM), for which the “fold change of Histamine concentration” value was 0.947 (inactive).

`CCCCCCCCCCCCCCCCCCCCCC(=O)Nc1ccn([C@@H]2O[C@H](CO)[C@@H](O)[C@@H]2O)c(=O)n1` [Enocitabine] (20 µM): the “fold change of Histamine concentration” value was 1.03 (inactive).

For `CCN(CCCc1ccccc1)CCCc1ccccc1` [Alverine citrate salt] (20 µM), the “fold change of Histamine concentration” value is 0.972 (inactive).

As for `CN(C)CCCC1(c2ccc(F)cc2)OCc2cc(C#N)ccc21` (centres undefined) [Citalopram hydrobromide] (20 µM), the “fold change of Histamine concentration” value is 0.919 (inactive).

Consider `O=C1Nc2ccc(Cl)cc2[C@@](C#CC2CC2)(C(F)(F)F)O1` [Efavirenz] (20 µM), for which the “fold change of Histamine concentration” value was 0.986 (inactive).

With `O=C1NS(=O)(=O)c2ccccc21` [Saccharin] (50 µM), the “fold change of Histamine concentration” value is 1.01 (inactive).

In the case of `O=C(O)CCCC[C@@H]1SC[C@@H]2NC(=O)N[C@@H]21` [Biotin] (20 µM), the “fold change of Histamine concentration” value is 1.02 (inactive).

On to `CC(C)(C(=O)O)c1ccc(C(O)CCCN2CCC(C(O)(c3ccccc3)c3ccccc3)CC2)cc1` (centres undefined) [Fexofenadine hydrochloride] (20 µM), for which the “fold change of Histamine concentration” value is 0.876 (inactive).

Regarding `CC(C)[C@H]1CC[C@H](C(=O)N[C@H](Cc2ccccc2)C(=O)O)CC1` [Nateglinide] (20 µM), the “fold change of Histamine concentration” value was 1.01 (inactive).

Consider `COc1ccc(CNc2nc(N3CCC[C@H]3CO)ncc2C(=O)NCc2ncccn2)cc1Cl` [Avanafil] (20 µM), for which the “fold change of Histamine concentration” value is 1.01 (inactive).

Turning to `C#CCN(C)CCCOc1ccc(Cl)cc1Cl` [Clorgyline hydrochloride] (20 µM), the “fold change of Histamine concentration” value is 1.04 (inactive).

As to `Cc1cc(-c2ccccc2)nnc1NCCN1CCOCC1` [Minaprine dihydrochloride] (20 µM), the “fold change of Histamine concentration” value was 0.939 (inactive).

For `c1ccc(CNc2ncnc3nc[nH]c23)cc1` [Aminopurine, 6-benzyl] (20 µM), the “fold change of Histamine concentration” value is 1.06 (inactive).

`COc1cccc(N(C)C(=S)Oc2ccc3c(c2)CCCC3)n1` [Liranaftate] (20 µM): the “fold change of Histamine concentration” value is 1 (inactive).

Turning to `C=CCOc1ccccc1OCC(O)CNC(C)C` (centres undefined) [Oxprenolol hydrochloride] (20 µM), the “fold change of Histamine concentration” value is 1.02 (inactive).

On to `C[C@@H](O[C@H]1OCCN(Cc2n[nH]c(=O)[nH]2)[C@H]1c1ccc(F)cc1)c1cc(C(F)(F)F)cc(C(F)(F)F)c1` [Aprepitant] (20 µM), for which the “fold change of Histamine concentration” value is 1.02 (inactive).

On to `CCOc1ccc(Cc2nccc3cc(OCC)c(OCC)cc23)cc1OCC` [Ethaverine hydrochloride] (20 µM), for which the “fold change of Histamine concentration” value was 1 (inactive).

Take `O=C(CCCCC(=O)Nc1c(I)cc(I)c(C(=O)O)c1I)Nc1c(I)cc(I)c(C(=O)O)c1I` [Iodipamide] (20 µM): the “fold change of Histamine concentration” value was 1.04 (inactive).

On to `NC(=O)c1cnccn1` [Pyrazinamide] (20 µM), for which the “fold change of Histamine concentration” value was 0.957 (inactive).

For `CCN(CC)CCOC(=O)c1ccc(N)cc1` [Procaine hydrochloride] (20 µM), the “fold change of Histamine concentration” value is 0.974 (inactive).

With `CCCCC(CC)CNC(=N)NC(=N)NCCCCCCNC(=N)NC(=N)NCC(CC)CCCC` (centres undefined) [Alexidine dihydrochloride] (20 µM), the “fold change of Histamine concentration” value was 1.11 (inactive).

Consider `Cc1onc(-c2ccccc2)c1C(=O)N[C@@H]1C(=O)N2[C@@H]1SC(C)(C)[C@@H]2C(=O)O` [Oxacillin sodium] (20 µM), for which the “fold change of Histamine concentration” value is 0.996 (inactive).

Consider `CC(=O)N[C@@H](CC(C)C)C(=O)O` [N-Acetyl-L-leucine] (20 µM), for which the “fold change of Histamine concentration” value was 0.86 (inactive).

`CC(C)CN(C[C@@H](O)[C@H](Cc1ccccc1)NC(=O)O[C@H]1CO[C@H]2OCC[C@H]21)S(=O)(=O)c1ccc(N)cc1` [Darunavir] (20 µM): the “fold change of Histamine concentration” value was 1.05 (inactive).

Take `CN1CCc2cccc3c2[C@H]1Cc1ccc(O)c(O)c1-3` [R(-) Apomorphine hydrochloride hemihydrate] (20 µM): the “fold change of Histamine concentration” value was 1.02 (inactive).

For the compound `CC(=O)OCC(=O)[C@@]1(O)[C@H](C)C[C@H]2[C@@H]3CCC4=CC(=O)C=C[C@]4(C)[C@@]3(F)[C@@H](O)C[C@@]21C` [Dexamethasone acetate] (20 µM), the “fold change of Histamine concentration” value is 1.02 (inactive).

With `CN(C)CCC(c1ccc(Br)cc1)c1ccccn1` (centres undefined) [Brompheniramine maleate] (20 µM), the “fold change of Histamine concentration” value was 0.891 (inactive).

In the case of `C#C[C@]1(O)CC[C@H]2[C@@H]3CCC4=C(CCC(=O)C4)[C@H]3CC[C@@]21C` [Norethynodrel] (20 µM), the “fold change of Histamine concentration” value was 1.03 (inactive).

For `CN1CCN(CCCN2c3ccccc3Sc3ccc(S(=O)(=O)N(C)C)cc32)CC1` [Thioproperazine dimesylate] (20 µM), the “fold change of Histamine concentration” value is 0.898 (inactive).

Turning to `CCN1/C(=C/C=C/C=C/c2sc3ccccc3[n+]2CC)Sc2ccccc21` [Dithiazanine iodide] (20 µM), the “fold change of Histamine concentration” value was 0.924 (inactive).

Regarding `O=C(O)/C=C/c1ccc(Cn2ccnc2)cc1` [Ozagrel hydrochloride] (20 µM), the “fold change of Histamine concentration” value was 1.02 (inactive).

In the case of `C=CCOc1ccc(CC(=O)O)cc1Cl` [Alclofenac] (20 µM), the “fold change of Histamine concentration” value is 0.998 (inactive).

Take `CCCCc1nc(Cl)c(CO)n1Cc1ccc(-c2ccccc2-c2nnn[nH]2)cc1` [Losartan] (20 µM): the “fold change of Histamine concentration” value was 1.07 (inactive).
